Screening data deposited in PubChem by National Center for Advancing Translational Sciences (NCATS).
Only a selection was taken, and hits are over-represented in it overall.
nsP2pro inh – CHIKV nsP2 protease inhibition, primary qHTS | Q8JUX6 | FRET peptide cleavage, nsP2pro, fluorescence 1 h | Potency, µM (series often up to 24.9 µM), inactives show at the top dose activity change, negative = inhibition, most hits filed as inhibitors | actives 1.1% (n = 31,000) | AID 1964107; also: nearly all actives have a fitted effect of over 60% in size
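Enzyme 150 nM, substrate 2.5 uM (both final); Tris-HCl 10 mM pH 8.0 + 0.01% Tween 20; cpd up to 25 uM, 7 pts; 15 min preinc., 1 h RT; fluorescence ex 525/em 598.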
CHIKV nsP2 cell – secondary cell-based test for CHIKV nsP2 protease inhibitors | actives 10% (n = 450) | shares compounds with nsP2pro inh | cell-based CHIKV nsP2 protease reporter assay | AID 1964100 | Potency, µM (highest dose often 51.1 µM), for inactives: at the highest dose activity change, negative = inhibition, most hits filed as inhibitors; also: nearly all actives have a fitted effect of over 70% in size
NSP2 full ctr – inhibits full-length CHIKV NSP2 enzyme; shares compounds with nsP2pro inh; Full-length CHIKV NSP2 protease enzymatic counterscreen; Potency, µM (top dose mostly 50.7 µM), for the others: top-dose activity change, negative = inhibition, hits mostly inhibitors; actives 39% (n = 410); AID 1964101; also: nearly all actives have a fitted effect of over 65% in size
Furin counterscr – inhibits human furin in a CHIKV nsP2 protease selectivity counterscreen; actives 6% (n = 410); Recombinant human furin enzymatic counterscreen, fluorogenic substrate; shares compounds with nsP2pro inh; Potency, µM (doses to about 50.6 µM), without a hit: top-dose activity change, negative = inhibition, usual class: inhibitors
nsP2 NS23 pep – nsP2pro inhibition on native NS2/3 peptide substrate | shares compounds with nsP2pro inh | Purified CHIKV nsP2 protease, endogenous NS2/3 peptide cleavage | Potency, µM (highest dose often 51 µM), without a hit: at the top dose activity change, negative = inhibition, actives largely listed as inhibitors | actives 34% (n = 410) | AID 1964103; also: nearly all actives have a fitted effect of over 55% in size
Papain cs – papain protease inhibition, counterscreen for nsP2pro inhibitors; shares compounds with nsP2pro inh; purified papain protease activity, enzymatic inhibition; Potency, µM (titrated, usually from 51 µM), for the others: at the top dose activity change, negative = inhibition, actives largely listed as inhibitors; actives 5% (n = 410)
Target sequence (P00784 whole entry, looked up): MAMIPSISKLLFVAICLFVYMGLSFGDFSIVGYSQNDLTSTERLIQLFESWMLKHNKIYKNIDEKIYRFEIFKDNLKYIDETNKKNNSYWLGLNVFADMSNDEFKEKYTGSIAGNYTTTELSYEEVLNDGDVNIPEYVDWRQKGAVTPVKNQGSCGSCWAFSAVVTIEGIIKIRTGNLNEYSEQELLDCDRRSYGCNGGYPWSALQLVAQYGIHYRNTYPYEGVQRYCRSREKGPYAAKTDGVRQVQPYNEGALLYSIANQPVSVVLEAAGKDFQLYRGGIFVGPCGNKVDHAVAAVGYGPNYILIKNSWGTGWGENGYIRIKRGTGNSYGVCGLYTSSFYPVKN
nsP2pro conf qHTS – confirmation of CHIKV nsP2 protease inhibitors; shares compounds with nsP2pro inh; CHIKV nsP2 protease enzymatic activity, qHTS; Potency, µM (doses to about 25.5 µM), without a hit: at the highest dose activity change, negative = inhibition, most hits filed as inhibitors; actives 43% (n = 410); also: nearly all actives have a fitted effect of over 75% in size
HCV NS3 4A cs – inhibits HCV NS3/4A protease in an nsP2pro selectivity counterscreen. shares compounds with nsP2pro inh. HCV NS3/4A protease biochemical counterscreen. Potency, µM (series often up to 50.9 µM), actives largely listed as inhibitors. actives 20% (n = 410). AID 1964106; also: nearly all actives have a fitted effect of over 55% in size
* marks the source's active call; other numbers are inactive results; i = inactive; ? = inconclusive; ! = not active in a repeat; [ ] = remark or other dose. Calls follow the shape of the full dose curve. % is scaled to controls: 0 for no effect and ±100 for the full control effect; potency is read from the fitted curve at half-maximal effect.

SMILES	nsP2pro inh	others
Cc1cc(NC(=O)Nc2cccc(-c3ccncc3)n2)ccc1Br	i
Cc1noc([C@@H]2CN(C(=O)c3cc(C4CC4)[nH]n3)C[C@H]2C(N)=O)n1	-14%
CC(C)CCN1CC2ON=C(C(=O)O)C2C1 (stereo unspecified)	-3%[39.2 µM]
C=C1C(=O)O[C@H]2C1[C@H](OC(=O)/C(=C/CO)COC(=O)/C(C)=C/CO)CC(=C)[C@@H]1CC(=O)[C@@H](C)[C@@H]12 (stereo partly specified)	1.2µM*	CHIKV nsP2 cell=?;NSP2 full ctr=1.8µM*;Furin counterscr=-5%[17.3 µM];nsP2 NS23 pep=3.6µM*;Papain cs=-7%[17.2 µM];nsP2pro conf qHTS=0.87µM*;HCV NS3 4A cs=?
Cc1cccc(NC(=O)CSc2cc(C)c3ccccc3n2)c1	-16%
CCCc1ccc(OCC(=O)Nc2scc(-c3cccs3)c2C(=O)OC)cc1	-32%
Oc1ccc([C@H]2CNCc3c2ccc(O)c3O)cc1O	3.5µM*	CHIKV nsP2 cell=-21%;NSP2 full ctr=?;Furin counterscr=-12%;nsP2 NS23 pep=23µM*;Papain cs=-5%;nsP2pro conf qHTS=5µM*;HCV NS3 4A cs=0.58µM*
O=C(N[C@H]1CCCc2c1cnn2-c1ccc(F)cc1F)c1ccccn1	i
COc1cc(CO)ccc1O[C@@H]1O[C@H](CO)[C@@H](O)[C@H](O)[C@H]1O	-1%
COc1ccc(-c2cc3onc(-c4ccncc4)c3c(=O)n2C)cc1	-6%
CCOc1ccc(NC(=O)Cn2cc(C(=O)c3ccc(CC)cc3)c(=O)c3cc4c(cc32)OCO4)cc1	-16%
COc1cccc(CN2CCC(Oc3ccccc3-c3nc(-c4ccncc4)no3)C2)c1 (stereo unspecified)	i
OC(CCN1CCCCC1)(c1ccccc1)C1CCCC1 (stereo unspecified)	-6%
CC(=O)Nc1sc2c(c1-c1nc3ccccc3s1)CCN(C1COC1)C2	-16%
Cn1c(C(=O)Nc2ccc3c(c2)OCO3)cc2c1CCN(Cc1cccc(F)c1)C2	-9%
O=[S+]1([O-])[C@@H](c2ccccc2)[C@H](COCc2ccccc2)CN1C1CC1	-6%
CCCCS(=O)(=O)c1oc(-c2cccs2)nc1S(=O)(=O)c1ccc(F)cc1	?	CHIKV nsP2 cell=3.7µM*;NSP2 full ctr=5.8µM*;Furin counterscr=3%;nsP2 NS23 pep=8.2µM*;Papain cs=-9%;nsP2pro conf qHTS=5µM*;HCV NS3 4A cs=i
CCCCCC(=O)N[C@@H](CC(C)C)C(=O)N[C@H](C=O)CCC(=O)O	-19%
COc1ccc(CN(Cc2ccco2)C(=O)COc2ccccc2Cl)cc1	-16%
O=C(Nc1ccc(Cl)cc1)c1ccc2c(c1)N(Cc1ccccc1)CCS2	-5%
CCNC(=NCCCC[C@H](NC(=O)[C@H](CC(C)C)NC(=O)[C@@H](CCCCN=C(NCC)NCC)NC(=O)[C@@H](Cc1ccc(O)cc1)NC(=O)[C@@H](CO)NC(=O)[C@H](Cc1cccnc1)NC(=O)[C@H](Cc1ccc(Cl)cc1)NC(=O)C(Cc1ccc2ccccc2c1)NC(C)=O)C(=O)N1CCCC1C(=O)N[C@H](C)C(N)=O)NCC (stereo partly specified)	99%
CCCS(=O)(=O)c1ncc(Cl)c(C(=O)N(Cc2ccccc2)Cc2ccco2)n1	5.6µM*	CHIKV nsP2 cell=4.6µM*;NSP2 full ctr=18µM*;Furin counterscr=-13%;nsP2 NS23 pep=6.5µM*;Papain cs=-1%;nsP2pro conf qHTS=4.5µM*;HCV NS3 4A cs=?
NS(=O)(=O)c1ccc(NC(=O)Nc2ccc(F)cc2)cc1	7%
C=CCNc1nnc(-c2cccc3ccccc23)o1	?	CHIKV nsP2 cell=26%;NSP2 full ctr=23µM*;Furin counterscr=?;nsP2 NS23 pep=?;Papain cs=-4%;nsP2pro conf qHTS=7.1µM*;HCV NS3 4A cs=?
CC[C@H](C)[C@@H]([C@@H](CC(=O)N1CCC[C@H]1[C@H](OC)[C@@H](C)C(=O)NCCc1ccccc1)OC)N(C)C(=O)[C@@H](NC(=O)[C@H](C(C)C)N(C)C)C(C)C	-4%
COc1ccc(NC(=O)C2=C(C)Nc3ncnn3C2c2ccc(C)o2)cc1 (stereo unspecified)	-14%
